The values that follow come from PubChem BioAssay (EPA / NIEHS).

The AC50 is the concentration at which the activity in the assay is half-maximal.

Values joined by “and” are separate entries in the source; they are usually repeats but may differ in a detail not shown here. Equal entries are not always repeated. More than one record can exist for a structure, and the calls need not agree. Active and inactive are the calls of the source. How the source made its calls: active means hit-call score of the fitted dose curve at least 0.9, where 1 is the maximum; inactive means score below 0.9.

The nature of this assay: BSK_hDFCGF_Proliferation: Cell Proliferation Assessment in the BioMAP Diversity Plus: hDFCGF Assay (AID 2283059).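 Further: curves fitted for both rise and fall of signal versus DMSO baseline.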 To be noted: primary human foreskin fibroblasts. As for the experimental part:
BSK_hDFCGF is a cell-based, multiplexed-readout assay that uses foreskin fibroblast, a human skin primary cell, with measurements taken at 24 hours after chemical dosing in a 96-well plate.BSK_hDFCGF_Proliferation is an assay component measured in the BSK_hDFCGF assay. It measures […] related to cell proliferation using Sulforhodamine staining technology.Data from the assay component BSK_hDFCGF_Proliferation was analyzed into 1 assay endpoint. This assay endpoint, BSK_hDFCGF_Proliferation, was analyzed with bidirectional fitting relative to DMSO as the negative control and baseline of activity. Using a type of viability reporter, measures of total protein for gain or loss-of-signal activity can be used to understand the viability at the cellular-level. Furthermore, this assay endpoint can be referred to as a secondary readout, because this assay has produced multiple assay endpoints where this one serves a viability function. To generalize the intended target to other relatable targets, this assay endpoint is annotated to the cell cycle intended target family, where the subfamily is proliferation.
The levels of cell surface (or secreted, indicated by the prefix "s") biomarker endpoints were measured by ELISA. Overt cytotoxicity to cells in confluent adherent cultures (all systems other than the BT system) was assessed by measuring total protein levels using sulforhodamine B (SRB) staining in parallel cultures at the time of biomarker measurements, indicated as SRB endpoints. For proliferation assays for adherent cell types, individual cell types are cultured at sub-confluence and relative cell numbers quantified by SRB staining at time points optimized for each system (48 h: 3C and CASM3C systems; 72 h: BT and HDF3CGF systems; 96 h: SAg system). SRB was performed by staining cells with 0.1% SRB after fixation with 10% TCA and reading wells at 560 nm.Viability and proliferation of PBMC (T cells) was quantified by Alamar Blue reduction for the SAg and BT systems. For PBMC viability (referred to as PBMC Cytotoxicity within the assay endpoint names), cells were plated (75,000/well in a 96-well plate) and then chemical samples added for 1 h before addition of activators, SEB and TSST-1 (20 ng/mL final concentration each). Cells were incubated for 90 h. Then, Alamar Blue (20 uL/well) (Invitrogen, Cat DAL1100) was added for 6 h, and the plates were read with a fluorescence microplate reader at 546/580 nm (excitation/emission). For PBMC proliferation, cells were plated and activated as above but incubated for only 16 h prior to addition of Alamar Blue. Plates were read after 6 h.
Regarding `CNS(=O)(=O)C(F)(F)C(F)(F)C(F)(F)C(F)(F)C(F)(F)C(F)(F)C(F)(F)C(F)(F)F`, the result was inactive. Same read-out and setting: in the case of `OCC(F)(F)C(F)(F)C(F)(F)CO` it was “inactive”; in that of `O=C(O)C(F)(F)C(F)(F)C(F)(F)C(F)(F)C(F)(F)C(F)(F)C(F)F`, “inactive”; in that of `O=C(Cl)C(F)(F)C(F)(F)C(F)(F)C(F)(F)C(F)(F)C(F)(F)F`, “inactive”. The same measure, in the same setting: in the case of `O=S(=O)(O)CCC(F)(F)C(F)(F)C(F)(F)C(F)(F)C(F)(F)C(F)(F)C(F)(F)C(F)(F)F` it was “inactive”. Turning to `CCN(CC)c1ccc(N=Nc2ccccc2)cc1`, the AC50 was 8.62 µM (active). As for `Cc1ccc(O)c(-n2nc3ccccc3n2)c1`, the result was inactive. In the case of `C=CC(=O)OCC(F)(F)C(F)(F)C(F)(F)COC(=O)C=C`, the concentration at half-maximal activity (AC50) is 111 nM (active) and 1.28 µM (active). With `C=C(C)C(=O)OCC(F)(F)C(F)(F)C(F)(F)C(F)F`, the outcome was inactive.

For the molecule `NC(=O)C(F)(F)C(F)(F)C(F)(F)C(F)F`, the result was inactive.

For `O=C(O)CCC(F)(F)C(F)(F)C(F)(F)F`, the result was inactive. On to `O=S(=O)(Cl)C(F)(F)C(F)(F)C(F)(F)C(F)(F)C(F)(F)C(F)(F)C(F)(F)C(F)(F)F`, for which the AC50 is 7.61 µM (active) and the outcome was inactive.

As for `FC(F)(F)C(F)(F)C(F)(F)C(F)(F)C(F)(F)C(F)(F)C(F)(F)CCI`, the AC50 is 1.78 µM (active) and 1.25 µM (active). On to `OCCCCC(F)(F)C(F)(F)C(F)(F)C(F)(F)F`, for which the outcome was inactive. Regarding `C=CC(=O)OCC(F)(F)C(F)(F)C(F)(F)C(F)(F)C(F)(F)C(F)(F)C(F)(F)C(F)F`, the AC50 is 18.4 µM (active) and 11.6 µM (active). In the case of `OC(O)C(F)(F)C(F)(F)F`, the outcome was inactive.

With `OCC(F)(F)C(F)(F)C(F)(F)C(F)(F)C(F)(F)C(F)(F)CO`, the result was inactive.

`CCN(CC)c1ccc(C=O)cc1`: the outcome was inactive. Same read-out and setting: with `O=C(O)C(F)(F)C(F)(F)C(F)(F)OC(F)(F)F` the entry was “inactive”.

`CCN=C1C=CC(=C(c2ccc(N(CC)CC)cc2)c2ccc(N(CC)CC)cc2)c2ccccc21`: the AC50 is 180 nM (active) and 151 nM (active). The same measure, in the same setting: in the case of `O=C1c2c(O)ccc(Nc3ccc(CCO)cc3)c2C(=O)c2c([N+](=O)[O-])ccc(O)c21` it was 10.4 µM (active).

As to `OCC(O)CC(F)(F)C(F)(F)C(F)(F)C(F)(F)F` (stereo not given), the result was inactive. Take `Cc1ccc(S(=O)(=O)C(I)I)cc1`: the AC50 was 0.208 µM (active). Regarding `NC(=O)C(F)(F)C(F)(F)C(F)(F)C(F)(F)C(N)=O`, the outcome was inactive. On to `OCC(F)(F)C(F)(F)C(F)(F)C(F)(F)C(F)(F)C(F)(F)C(F)(F)C(F)(F)CO`, for which the AC50 is 39.8 µM (active) and 47.9 µM (active). On to `O=C(O)C(F)(F)C(F)(F)C(F)(F)C(=O)O`, for which the outcome was inactive. Regarding `O=C1C=CC(=O)N1c1ccc(Cc2ccc(N3C(=O)C=CC3=O)cc2)cc1`, the AC50 is 0.162 µM (active). As to `Cc1cc(O)c(C(C)(C)C)cc1C(C)(C)C`, the AC50 is 1.78 µM (active). For the molecule `CC(C)(C)c1cc(CCC(=O)NCCCCCCNC(=O)CCc2cc(C(C)(C)C)c(O)c(C(C)(C)C)c2)cc(C(C)(C)C)c1O`, the outcome was inactive. Consider `CC1=CC2C3C=CC(C3)C2C1C` (stereo not given), for which the AC50 was 28.2 µM (active).

Consider `NCC(F)(F)C(F)(F)C(F)(F)C(F)(F)C(F)(F)C(F)(F)C(F)(F)C(F)(F)F`, for which the result was inactive. With `O=S(=O)(O)CCC(F)(F)C(F)(F)C(F)(F)C(F)(F)F`, the result was inactive. Take `O=C(Cl)C(F)(F)C(F)(F)C(F)(F)C(F)(F)C(F)(F)C(F)(F)C(F)(F)F`: the outcome was inactive. Still for that read-out and setting: in the case of `OCC(O)CC(F)(F)C(F)(F)C(F)(F)C(F)(F)C(F)(F)C(F)(F)C(F)(F)C(F)(F)F` (stereo not given) it was “inactive”; in that of `CN(C(=O)C(F)(F)C(F)(F)C(F)(F)F)[Si](C)(C)C`, “inactive”; in that of `NC(=O)C(F)(F)C(F)(F)C(F)(F)C(F)(F)C(F)(F)C(F)(F)C(F)(F)F`, “inactive”. Take `C=CC(=O)OCCC(F)(F)C(F)(F)C(F)(F)C(F)(F)F`: the AC50 is 7.58 µM (active) and the result was inactive. In the case of `Nc1cc([N+](=O)[O-])cc(Cl)c1O`, the result was inactive.
